Data published in the supplement of paper PMC10646978.
± gives the standard deviation.

Experiments:
Settings in all cases: modulator concentration 10 µM
[1] = test system: RAW-Dual (murine macrophage reporter line); assay: NF-kB reporter (SEAP) activity fold change vs agonist alone; higher = enhanced NF-kB activity
Summary of the method: (§1)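 RAW-Dual murine macrophage reporter cells were seeded at 50 000 per well in 384-well plates and pre-incubated 1 hour at 37 °C with compound pin-transferred to 10 μM final. After 1 hour, a PRR agonist was added and cells incubated overnight. Supernatant NF-κB (SEAP, QUANTI-Blue, 620 nm absorbance) and IRF (Lucia luciferase, QUANTI-Luc, luminescence) signals were divided by the mean agonist-only control on the same plate to give fold change. Two replicate plates were averaged, with errors by propagation.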

[2] = test system: RAW-Dual (murine macrophage reporter line); assay: IRF reporter (Lucia luciferase) activity fold change vs agonist alone; higher = enhanced IRF activity
Summary of the method: as §1

[3] = test system: RAW-Dual (murine macrophage reporter line); assay: viability score (confluency relative to resting cells, overnight) (fraction); higher = more viable, active = viable (0.7 or more)
Summary of the method: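 RAW-Dual macrophages in 384-well plates were incubated overnight with compound, final concentration 10 μM. Confluency images from IncuCyte were processed in IncuCyte software into two masks covering all imaged wells. The viability score is each well's confluency relative to resting cells, and a compound met the cutoff when both masks exceeded 70% of resting cells.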

[4] = agonist: CpG ODN 1826 0.5 ug/mL

Row | Structure (SMILES) | NF-kB reporter [1, 4] | NF-kB reporter ([1]; agonist: LPS 0.1 ug/mL) | NF-kB reporter ([1]; agonist: MPLA […]) | IRF reporter ([2]; agonist: 3'3'-cGAMP 10 ug/mL) | IRF reporter ([2]; agonist: LPS 0.1 ug/mL) | IRF reporter ([2]; agonist: MPLA […]) | viability score [3]
1 | C#Cc1cccc(Nc2ncnc3cc(OCCOC)c(OCCOC)cc23)c1 | 0.819 ± 0.051 | 1.1 ± 0.092 | 0.945 ± 0.05 | 0.948 ± 0.055 | 1.05 ± 0.16 | 1.13 ± 0.3 | 0.993 (active)
2 | CC(C)c1ccccc1NC(=O)C1COCC(=O)N1Cc1ccccc1 (stereo unspecified) | 0.983 ± 0.063 | 0.996 ± 0.15 | 1.08 ± 0.058 | 0.985 ± 0.074 | 1.15 ± 0.26 | 1.29 ± 0.51 | 0.979 (active)
3 | O=C1C(CCC(O)c2ccc(F)cc2)C(c2ccc(O)cc2)N1c1ccc(F)cc1 (stereo unspecified) | 1.09 ± 0.085 | 0.898 ± 0.16 | 1.04 ± 0.098 | 0.942 ± 0.034 | 1.16 ± 0.2 | 1.18 ± 0.25 | 1.01 (active)
4 | COc1ccc(OCCSc2nc3ccccc3n2CCO)cc1 | 1.01 ± 0.094 | 1.09 ± 0.12 | 1.09 ± 0.031 | 1.35 ± 0.55 | 1 ± 0.063 | 1.05 ± 0.14 | 0.992 (active)
5 | COC(=O)c1ccc(CN2CCc3ccccc3C2)cc1 | 0.82 ± 0.089 | 1.17 ± 0.08 | 1.3 ± 0.059 | 0.832 ± 0.052 | 0.974 ± 0.1 | 1.5 ± 0.36 | 0.938 (active)
6 | Cc1ccc(S(=O)(=O)N2CCN(C(C)C)CC2)cc1 | 1.13 ± 0.11 | 0.94 ± 0.14 | 1.01 ± 0.043 | 0.96 ± 0.17 | 0.898 ± 0.037 | 0.994 ± 0.1 | 0.996 (active)
7 | O=C(O)c1ccc(-n2nc(-c3ccccc3O)nc2-c2ccccc2O)cc1 | 0.749 ± 0.082 | 0.917 ± 0.1 | 1.11 ± 0.13 | 0.902 ± 0.042 | 1.31 ± 0.14 | 1.49 ± 0.15 | 0.988 (active)
8 | COc1ccc(CC(=O)N2CCC(N3CCC(OC)CC3)CC2)cc1OC | 0.965 ± 0.063 | 1.09 ± 0.087 | 0.893 ± 0.041 | 0.949 ± 0.05 | 1.02 ± 0.11 | 1.08 ± 0.35 | 0.974 (active)
9 | COc1ccc2ccccc2c1C=C1SC(=S)N(CC(=O)O)C1=O | 1.05 ± 0.081 | 1 ± 0.12 | 1 ± 0.099 | 0.988 ± 0.053 | 1.34 ± 0.27 | 1.52 ± 0.4 | 1.04 (active)
10 | CN(C)CCCOc1nn(Cc2ccccc2)c2ccccc12.Cl | 0.704 ± 0.032 | 0.913 ± 0.073 | 0.803 ± 0.045 | 0.892 ± 0.043 | 1.14 ± 0.27 | 1.22 ± 0.43 | 1 (active)
11 | CC1CCN(C2CC(=O)N(c3ccc(S(=O)(=O)N4CCOCC4)cc3)C2=O)CC1 (stereo unspecified) | 0.986 ± 0.082 | 1.02 ± 0.065 | 0.843 ± 0.05 | 1.02 ± 0.025 | 1.33 ± 0.096 | 0.995 ± 0.23 | 1 (active)
12 | NC[C@H]1CC[C@H](C(=O)O)CC1 | 0.939 ± 0.1 | 1.06 ± 0.073 | 0.958 ± 0.021 | 0.993 ± 0.14 | 1.01 ± 0.061 | 1.13 ± 0.11 | 0.999 (active)
13 | Cn1cc(CC(=O)NC2CCN(c3cc(C(F)(F)F)ncn3)CC2)c2ccccc21 | 1.45 ± 0.082 | 1.24 ± 0.1 | 1.13 ± 0.23 | 0.77 ± 0.039 | 1.24 ± 0.075 | 1.39 ± 0.1 | 0.929 (active)
